# mcGAS RapidFire: mouse cGAS inhibition by mass spec. Q8C6L5. recombinant mouse cGAS, cGAMP by RapidFire MS. inhibition, % at 12.5 µM. 130,000 compounds, 0.18% hits. AID 1259397;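 active = inhibition of cGAS enzyme activity at or above 60%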;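 note: enzyme stimulated by 45 bp dsDNA with ATP and GTP substrates; cGAMP share of summed cGAMP plus half ATP and half GTP signals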
# Target sequence (Q8C6L5 whole entry, looked up): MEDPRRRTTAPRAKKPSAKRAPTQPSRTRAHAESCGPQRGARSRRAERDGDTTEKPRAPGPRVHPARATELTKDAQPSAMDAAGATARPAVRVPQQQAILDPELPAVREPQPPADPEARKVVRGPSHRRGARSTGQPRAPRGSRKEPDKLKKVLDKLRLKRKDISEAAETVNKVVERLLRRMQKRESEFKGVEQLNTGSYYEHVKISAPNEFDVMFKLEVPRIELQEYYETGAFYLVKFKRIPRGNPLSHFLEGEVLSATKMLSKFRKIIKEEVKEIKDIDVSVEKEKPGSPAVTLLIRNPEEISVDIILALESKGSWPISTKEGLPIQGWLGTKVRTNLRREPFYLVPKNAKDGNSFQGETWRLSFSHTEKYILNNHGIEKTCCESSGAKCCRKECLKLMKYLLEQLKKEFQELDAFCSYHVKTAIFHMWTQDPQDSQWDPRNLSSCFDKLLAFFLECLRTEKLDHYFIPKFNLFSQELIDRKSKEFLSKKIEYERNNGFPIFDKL
# * = called active by the depositor. Many of the other results were omitted from the sample, so hits are more common in it than they were.
SMILES,mcGAS RapidFire
CC(=O)Nc1nc2nc(C)c(C)c(=O)n2[nH]1,-12
Cc1ccc(-c2cc(C(=O)Nc3cnn(C45CC6CC(CC(C6)C4)C5)c3)no2)cc1,6
O=C(CSCc1ccccc1)NCCn1ncccc1=O,-3
CCOC(=O)c1[nH]nc(-c2ccc(C)cc2)c1C,-13
C=CCNC(=S)NN1CCN(C)CC1,-7
CCOC(=O)NC(=S)NN(C)c1nc(C)cnc1C,-4
COC(=O)C(=Cc1cc(C)n(CC(F)(F)F)c1C)C(C)=O,-12
O=C1Nc2ccc(Br)cc2C1=c1sc2nc3ccccc3n2c1=O,4
CC1CCCN(C(=O)c2ccc(Br)o2)C1 (stereo unspecified),54
Cn1c(-c2ccccc2)nnc1C(C#N)C(=O)C1CC=CCC1 (stereo unspecified),11
CC(C(=O)Nc1ccc(Cl)cn1)N(C)Cc1ccsc1 (stereo unspecified),83*
O=C1CCCN1CC1CCCN(c2ncnc3c2CCNC3)C1 (stereo unspecified),-17
Clc1ccc(Oc2nc3ccccc3n3cnnc23)cc1,-4
CCn1ccc2cc(-c3c(-c4ccccc4)ncn3CCC(N)=O)ccc21,-11
CC(C)c1nc2oc3ccccc3c(=O)c2c(=O)n1-c1ccccc1,-7
CNc1ccc(OCC(O)CNS(=O)(=O)c2ccc(C)cc2)cc1 (stereo unspecified),-6
COCCn1c(C)cn2c3c(=O)n(Cc4ccc(C)cc4)c(=O)n(C)c3nc12,-7
COc1ccc(NC(=O)CSc2nc3nc(C)ncc3c(=O)n2C)cc1Cl,-7
O=C1Nc2ccc(Br)cc2C1=O,5
COC(=O)C(N)CC(C)C (stereo unspecified),-8
O=c1c(O)c(-c2ccc(O)c(O)c2)oc2c(O[C@@H]3O[C@H](CO)[C@H](O)[C@@H](O)[C@H]3O)c(O)cc(O)c12,1
Nc1nncn1C(=O)c1ccc(Br)o1,82*
Cc1ccccc1CC1(CO)CCCN(C(=O)c2ccccc2N(C)C)C1 (stereo unspecified),91*
O=C(Nc1nccnc1C(=O)NC1CCNCC1)c1cc(F)cc(F)c1,-1
CCCc1nc2nc(C)c([N+](=O)[O-])c(=O)n2[nH]1,-6
SMILES,mcGAS RapidFire
O=C1NC(=S)SC1=Cc1ccccc1[N+](=O)[O-],2
O=C1NCC2(CCCN(C(=O)c3csc(Cc4ccccc4)n3)C2)O1 (stereo unspecified),2
CCOc1ccc(C2(CNc3ccc(C#N)cn3)CCOCC2)cc1,-16
O=C1Nc2ccc(Br)cc2/C1=c1/sc2n(c1=O)CCN=2,81*
O=C1N=c2ccccc2=C1c1sc(N2CCCCC2)nc1O,88*
COc1c(Cl)cc(C(=O)NCCn2cccc2)cc1Cl,-3
O=C1N=c2ccccc2=C1c1sc(=S)n(-c2ccc(O)cc2)c1O,2
COc1ccc(C=NNC(=O)CC2C(=O)NN=C3c4ccccc4N=CN32)cc1OC (stereo unspecified),-4
Cn1c(=O)[nH]c(=O)c2c1nc(N1CCN(Cc3ccccc3)CC1)n2Cc1ccccc1,-4
Cc1cc(NCc2ccc(Cl)cc2)n(C2CCS(=O)(=O)C2)n1 (stereo unspecified),-21
COc1ccc(CCN2CC(NC(=O)Cn3cccn3)CC2=O)cc1 (stereo unspecified),-5
COc1ccc(-c2ccc(/C=C3\SC(=S)NC3=O)o2)c([N+](=O)[O-])c1,65*
S=c1[nH]nc(-c2ccccc2Cl)o1,-5
Cc1ccc(C)c(S(=O)(=O)N2CC3(C)CC2CC(C)(C)C3)c1 (stereo unspecified),-5
CCC(C)[n+]1c(C)cc(C=C2Sc3ccccc3N2CC)cc1C (stereo unspecified),-10
COCCCN=c1scc(-c2ccc(OC)cc2)n1N=Cc1ccc(OC)cc1,-13
CCc1nc2ncc3c(=O)n(CCCN(C)C)ccc3n2n1,-5
CCc1nn2c(N)c(C=C3C=CC(=O)C=C3)c(=O)nc2s1,89*

# Bioassay records from PubChem BioAssay.
